Screening data from PubChem.
Compounds with a hit are over-represented: about 19% of the library has one in this group of screens.
HT1080-NT tox: kills 2HG-producing HT-1080-NT fibrosarcoma cells; HT-1080-NT fibrosarcoma viability, CellTiter-Glo ATP luminescence, 48 h; Potency, µM (doses to about 46.1 µM), hits mostly cytotoxic; 1.6% of 360,000 active; AID 686970;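 further: NT is the 2HG producing partner of a matched IDH1 knockdown line; nearly all actives have a fitted effect of over 55% in size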
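Compounds were tested in concentration-response format on HT-1080-NT cells for 48 hours at 37 degrees C. Cell viability came from CellTiter-Glo luminescence; curves were classified by r2, response magnitude and activity.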
IL-1B inflam inh: inhibitors of inflammasome signaling (IL-1 beta secretion); THP-1 LPS/ATP IL-1B secretion, AlphaLISA, 16 h; active compounds read low; activity change, % at 57.5 µM; 4.7% of 360,000 active; AID 743279; in the data active means activity change below about -50%; inconclusive means mostly about -30% to -49%
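Secreted IL-1B measured by AlphaLISA bead assay after 16 h compound exposure of THP-1 cells; compounds (final up to 57.5 uM) added 1 h before LPS (250 ng/mL) and ATP (1.25 mM) stimulation; lower signal means less secretion.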
TDP1 cell CPT: DT40-hTDP1 cell growth loss with CPT. Potency, µM (doses to about 46.2 µM), most hits filed as inhibitors. chicken DT40 Tdp1-/-;hTDP1 cells + 20 nM CPT, ATP luminescence, 48 h. 12% of 420,000 active. AID 686979; further: nearly all actives have a fitted effect of over 55% in size
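Cell growth measured by CellTiter-Glo luminescence after a minimum 48 h, 37 C compound exposure with 20 nM CPT in Tdp1-knockout DT40 cells stably expressing hTDP1, seeded 400/well; qHTS titration format.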
DT40 TDP1 no CPT: qHTS for Inhibitors of human tyrosyl-DNA phosphodiesterase 1 (TDP1): qHTS in cells in absence of CPT. DT40 Tdp1-/- hTDP1 cells, no CPT, ATP luminescence, 48 h. 15% of 420,000 active. Potency, µM (top dose mostly 46.2 µM), most hits filed as inhibitors; further: nearly all actives have a fitted effect of over 55% in size
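Growth kinetics read by CellTiter-Glo luminescence after ≥48 hr at 37 °C. Cells: DT40 Tdp1-/- stably carrying human TDP1, 400 per well, compound exposure in the absence of CPT (DMSO vehicle).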
HT1080 IDH1KD tx: kills HT-1080 cells with IDH1 knockdown; HT-1080 IDH1 knockdown viability, ATP luminescence, 48 h; Potency, µM (series often up to 46.1 µM), usual class: cytotoxic; 2% of 360,000 active
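CellTiter-Glo luminescence after 48 h compound exposure at 37 degrees C of IDH1-knockdown HT-1080 cells in 5% FBS RPMI. %Activity scaled between DMSO wells and cell-free media wells, with curves fitted and assigned curve classes.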
Large screens that a line does not name were inactive. Unless noted, the call rests on the fitted dose curve; in most records, active means well fitted curve in the direction sought with a large enough effect; inconclusive means small, poorly fitted or top-dose-only effect, or another doubt; inactive means no such curve, though single readings can be large; an effect the other way counts as inactive or inconclusive.

C#CC(C)(C)NS(=O)(=O)c1cc(-c2nnc(Nc3ccc(C)cc3)c3ccccc23)ccc1C	TDP1 cell CPT 21µM, DT40 TDP1 no CPT inconclusive (no result: HT1080-NT tox, IL-1B inflam inh, HT1080 IDH1KD tx)
CCN(CC)CCNS(=O)(=O)c1ccc2c3c(cccc13)C(=O)N2	HT1080-NT tox inconclusive, TDP1 cell CPT inconclusive, DT40 TDP1 no CPT 14.6µM
CCOC(=O)c1ccc(NC(=O)COc2ccc(CNCCO)cc2OCC)cc1	HT1080-NT tox inconclusive, IL-1B inflam inh -102, HT1080 IDH1KD tx inconclusive
Cc1cc(NC(=O)COC(=O)CCNS(=O)(=O)c2ccccc2)n(-c2ccccc2)n1	none
O=C(CNC(=O)c1nc[nH]c1C(=O)NCc1ccccc1)OCc1ccccc1	TDP1 cell CPT inconclusive, DT40 TDP1 no CPT inconclusive
COc1ccccc1CNC(=O)CN(C)CC(=O)Nc1ccc(F)c(F)c1F	none
CC(=O)N1CCN(c2ccc(NC(=S)NC(=O)c3ccccc3)cc2)CC1	none
COc1ccc(C2(C)NC(=O)N(CC(=O)Nc3ccc4c(c3)CCC4)C2=O)cc1OC (centres undefined)	none
CCS(=O)(=O)Nc1cccc(C2=NN(S(=O)(=O)c3ccc(C)cc3)C(c3ccco3)C2)c1 (centres undefined)	DT40 TDP1 no CPT inconclusive
CCN(CC)S(=O)(=O)c1ccc(NC(=O)c2ccc3c(=O)n4c(nc3c2)CCCCC4)cc1	TDP1 cell CPT 23.1µM, DT40 TDP1 no CPT 23.1µM (no result: HT1080-NT tox, IL-1B inflam inh, HT1080 IDH1KD tx)
Clc1ccc2nc(C(Cl)(Cl)Cl)[nH]c2c1	none
COc1ccc(Cn2c(-c3ccc(C)cc3)nc3c(c(=O)c4ccccc4n3C)c2=O)cc1	HT1080-NT tox inconclusive, TDP1 cell CPT 15µM, DT40 TDP1 no CPT inconclusive, HT1080 IDH1KD tx inconclusive
COC(=O)[C@@]1(Cc2ccc(F)cc2)[C@H]2c3cc(C(=O)N4CCCC4)n(Cc4ccc(C)c(F)c4F)c3C[C@H]2CN1C(=O)c1ccccc1	HT1080-NT tox inconclusive, TDP1 cell CPT inconclusive, DT40 TDP1 no CPT 23µM, HT1080 IDH1KD tx inconclusive
Cc1ccc(OCCC(=O)Nc2cc(S(=O)(=O)N3CCOCC3)ccc2N2CCCC2)cc1	IL-1B inflam inh inconclusive, TDP1 cell CPT inconclusive, DT40 TDP1 no CPT 15µM
CC(=O)N1CCN(C(=O)c2ccc(S(=O)(=O)Nc3ccccc3F)cc2)CC1	none
CCOc1cc(/C=C2/C(=N)N3C=CSC3=NC2=O)ccc1OCCCOc1ccccc1C	HT1080-NT tox inconclusive, TDP1 cell CPT 10.3µM, DT40 TDP1 no CPT 8.2µM, HT1080 IDH1KD tx inconclusive
N/C(=N\S(=O)(=O)c1cc(C(F)(F)F)cc(C(F)(F)F)c1)c1ccc(Cl)cc1	HT1080-NT tox inconclusive, TDP1 cell CPT 18.4µM, DT40 TDP1 no CPT 20.6µM, HT1080 IDH1KD tx inconclusive
Cc1cc(/C=N/n2c(COc3ccccc3)nc3ccccc3c2=O)c(O)c([N+](=O)[O-])c1	HT1080-NT tox inconclusive, TDP1 cell CPT 16µM, DT40 TDP1 no CPT 21µM, HT1080 IDH1KD tx inconclusive
Cc1cnc(C(=O)NC2CCSc3ccccc32)cn1 (centres undefined)	none
O=C1S/C(=C/c2ccccc2)C(=O)N1CC(O)Cn1c2ccccc2c2ccccc21 (centres undefined)	TDP1 cell CPT 23.1µM, DT40 TDP1 no CPT 23.1µM
COc1ccc(S(=O)(=O)NCC(c2ccc(C)cc2)N2CCN(C)CC2)cc1 (centres undefined)	DT40 TDP1 no CPT inconclusive
CN(C(=O)c1ccc(S(=O)(=O)c2cccc(Cl)c2)c([N+](=O)[O-])c1)C1CCCCC1	HT1080-NT tox inconclusive, IL-1B inflam inh -106.5, TDP1 cell CPT 3.66µM, DT40 TDP1 no CPT 5.17µM, HT1080 IDH1KD tx inconclusive
O=C(NCCc1c[nH]c2ccccc12)C(=O)NCC(c1ccco1)N1CCN(c2ccccc2F)CC1 (centres undefined)	TDP1 cell CPT inconclusive, DT40 TDP1 no CPT 23µM
COc1cc(CNC(=O)c2cccc(COc3ccc(Cl)cc3)c2)cc(OC)c1	TDP1 cell CPT inconclusive, DT40 TDP1 no CPT 16µM
Cc1ccc(C(=O)N2CCN(c3ccc(C(F)(F)F)cn3)CC2)cc1	DT40 TDP1 no CPT inconclusive
COc1ccc(C(=O)NCCn2cc(SCC(=O)NCC3CCCO3)c3ccccc32)cc1 (centres undefined)	none
COc1ccc(NS(=O)(=O)c2cccc3cccnc23)cc1Cl	TDP1 cell CPT inconclusive, DT40 TDP1 no CPT 21µM
CC(=O)Oc1ccc2c(c1C(C)C)CCC1C(C)(C)CCC[C@@]21C (some centres undefined)	none (no result: HT1080-NT tox, IL-1B inflam inh, HT1080 IDH1KD tx)
